Where “and” joins values, the source holds several entries; their conditions need not be identical. Equal entries are not always repeated. The panel holds about 79,000 compounds, 15% with a hit somewhere; the sample as a whole holds those more often. Where a structure was tested more than once in an assay, its records may differ in their call. Calls of active or inactive are those of the source. Rule as the data show it: active = growth inhibition above about 70%; inactive = the rest.

The values that follow come from PubChem BioAssay (NCI).

The experiment can be described thus: NCI Yeast Anticancer Drug Screen. Data for the mec2-1 strain (AID 157). The conditions noted are these: S. cerevisiae mec2-1 strain, at 5.0 µM (retest, dose inferred, filed as 0.5), stronger effect = higher value. In outline: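 Using mec2-1 yeast: add compound, measure growth, express inhibition versus vehicle-treated cultures.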
`CNC(=O)OCc1c(COC(=O)NC)c(C)n(-c2ccc(Cl)c(Cl)c2)c1C`: the growth inhibition was 23% (inactive). As for `COc1ccc2nc(N/N=C/c3sccc3C)cc(C)c2c1`, the figure is -10% (inactive). In the case of `CCCCCCCCCCCC[N+](C)(C)Cc1ccccc1` (tested in a mixture with another compound) it was 79% (active) and 55% (inactive) and 44% (inactive); in that of `CC(C)c1ccc(O)c(=O)cc1`, 2% (inactive) and -1% (inactive).

Consider `O=C(O)/C=C\C(=O)NNc1ccc(Br)cc1`, for which the growth inhibition is 76% (active). As for `S=c1[nH]nc(Cc2ccccc2)c(=S)[nH]1`, the figure is 7% (inactive); as for `CCN(CC)CCSc1c2ccccc2nc2cc(NCC(=O)Nc3ccccc3-c3ccccc3NC(=O)CNc3ccc4c(SCCN(CC)CC)c5ccccc5nc4c3)ccc12`, 20% (inactive).

Turning to `Cc1ccc(N(C=O)c2c([N+](=O)[O-])cc([N+](=O)[O-])c3c2=[N+]([O-])CN=3)cc1`, the growth inhibition is 6% (inactive). As for `Nc1ccccc1SSc1ccccc1N`, the figure is 80% (active) and 18% (inactive) and 29% (inactive); as for `COc1ccc(C(=O)OCCc2ccccc2)cc1`, -28% (inactive); as for `COc1ccc(C(=O)NCCN(C)C)c2nc3ccccc3cc12`, 14% (inactive). In the case of `NCC(O)CSCc1ccc(Cl)cc1` (centres undefined) it was -14% (inactive); in that of `O=c1[nH]c(=O)n(CCCO)cc1F`, 24% (inactive); in that of `CCCCCCCCCCCC[N+](C)(C)C`, -3% (inactive) and 0% (inactive) and 22% (inactive). In the case of `COc1ccc(/C(=N/O)c2ccccc2C2=Nc3ccccc3C(NCc3ccccc3)O2)cc1C` (centres undefined) it was -4% (inactive); in that of `CCCC(=O)OC(OC(=O)CCC)c1ccc([N+](=O)[O-])o1`, 17% (inactive); in that of `O=C(/C(=C/c1ccccc1)CBr)c1ccccc1`, 3% (inactive).

For the compound `O=C(Cc1ccccc1F)NC1=C(Cl)C(=O)c2ccccc2C1=O`, the growth inhibition is -16% (inactive).

For the compound `Cc1cccc(N2CCN(C(=O)/C(=C/c3ccccc3)NC(=O)c3ccccc3)CC2)c1`, the growth inhibition is -3% (inactive).

Turning to `OCC(O)C(O)C(O)C(O)c1nc2ccccc2[nH]1` (centres undefined), the growth inhibition was -17% (inactive) and -20% (inactive).

Turning to `c1cc(Nc2ccc3c(c2)OCO3)c2cc(C3CCCCC3)ccc2n1`, the growth inhibition is -8% (inactive). In the case of `Cc1ccc2nc(N/N=C/c3ccc(C)s3)cc(C)c2c1` it was 12% (inactive); in that of `COc1cc(NCCCCCNC(C)C)c2ncccc2c1Cl`, -3% (inactive). Turning to `COc1cccc2c1C(=O)c1c(O)c3c(c(O)c1C2=O)CC(O)(C(=O)CO)CC3OC1CC(N)C(O)C(C)O1` (centres undefined), the growth inhibition is 7% (inactive) and 6% (inactive) and 14% (inactive). For the compound `COc1ccc2cc(CN3CCC(C4CCN(Cc5ccc6cc(OC)ccc6c5)CC4)CC3)ccc2c1`, the growth inhibition is -2% (inactive). In the case of `CC(=O)O/N=C/c1c2ccccc2cc2ccccc12` it was 4% (inactive); in that of `CC[C@@]1(OC(=O)CN(C)C)C(=O)OCc2c1cc1n(c2=O)Cc2cc3ccccc3nc2-1`, 53% (inactive). For the compound `CC1(C)CC(=O)C(C(CC(c2ccccc2)c2cc3c(cc2O)OCO3)C2=C(O)CC(C)(C)CC2=O)=C(O)C1` (centres undefined), the growth inhibition was 1% (inactive). As for `CCCCCCC(CCl)c1sc(-c2csc(CCNC(=O)OC(C)(C)C)n2)nc1C(=O)OC` (centres undefined), the figure is -11% (inactive). As for `CCOC(=O)C1=C(C)NC(C)=C(C(=O)OCC)C1c1cccc([N+](=O)[O-])c1`, the figure is 35% (inactive). In the case of `COc1nc(N)c(N=CC(OC(C)=O)C(OC(C)=O)C(COC(C)=O)OC(C)=O)c(=O)n1C` (centres undefined) it was 24% (inactive) and -10% (inactive) and 7% (inactive).

`Cc1ccc2c(/C=C/c3ccc(N(C)C)cc3)ccnc2c1C`: the growth inhibition is -7% (inactive). In the case of `Cc1cc(SC#N)ccc1O` it was -1% (inactive) and -7% (inactive) and -6% (inactive).

Take `O=C1C(Br)=CC(Br)(Br)C=C1Br`: the growth inhibition is 100% (active).
